Measurements published in PubChem BioAssay AID624354 (Sanford-Burnham Center for Chemical Genomics, 2012).
Hit rate of the full screen: of about 360,000 compounds, about 3,800 (1.1%) were called active.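 How the source made its calls: active means compounds causing at least 50% loss of cell viability in the single-dose screen, relative to plate controls; inactive means the rest.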 The entries come from a sample that favours actives as a whole.

Assay: viability loss with TRAIL in NB7+C8 cells, primary screen, TRAIL sensitizer project, cell-based, ATPlite luminescence (AID 624354)
Conditions: at 10 µM, hits give high values

SMILES | inhibition (viability loss, TRAIL sensitization)
Cc1ccc(C(C)C)c(OCCSc2nc3ccccc3n2CC(=O)O)c1 | -6.21% (inactive)
O=C(Nc1nnc(Cc2ccc(Cl)cc2)s1)c1cccnc1 | 2.47% (inactive)
COc1ccc(NC(=O)c2cc(=O)[nH]c3ccccc23)cc1S(=O)(=O)N1CCOCC1 | -0.328% (inactive)
COc1cccc(-n2c(=O)c3c(C)c(C(=O)N(C)C)sc3n(CC(=O)NCCc3ccc(OC)c(OC)c3)c2=O)c1 | -6.94% (inactive)
COc1cccc(/C=N\NC(=O)C2=NNC(=O)C2C)c1O (stereo unspecified) | 61.6% (active)
CCCC(=O)Nc1ccc(C(=O)N/N=C/c2ccc[nH]2)cc1 | 93.8% (active)
NC(=O)COc1ccc(NC(=O)c2ccccc2-c2ccccc2)cc1 | -7.08% (inactive)
Cc1ccc(-c2ccc(CN3C(C(C)C)C(=O)N(Cc4cn(CCC5OCCO5)nn4)CCS3(=O)=O)cc2)cc1 (stereo unspecified) | -2.12% (inactive)
CC(C)CCC(C)NC(=O)c1ccc2nccnc2c1 (stereo unspecified) | 13.2% (inactive)
Cc1ccc(C(=O)N/C(=C/c2ccco2)C(=O)NCCc2c[nH]c3ccccc23)cc1C | -2.25% (inactive)
COc1ccc(N2CC(C(=O)N[C@@H](C)C(=O)N3CCCCC3)CC2=O)cc1 (stereo partly specified) | 5.67% (inactive)
COC(C)(C)[C@]12CC(O)(C(C)C)ON1[C@H]1CCCCC1N2O (stereo partly specified) | -21.2% (inactive)
O=C(CSC(=S)N1CCOCC1)c1ccccc1 | 57.5% (active)
CCOC(=O)C1=C(c2ccccc2)N=C2SCC(=O)N2C1c1ccc(O)c(OC)c1 (stereo unspecified) | -13.7% (inactive)
C#Cc1cc(N2CCN(C(=O)c3ccoc3)CC2)n2nc(-c3cccc(Cl)c3)cc2n1 | 91.7% (active)
COCCN(C(=O)CCC(=O)Nc1ccccn1)C(C(=O)NCCC(C)C)c1ccc(OC)cc1 (stereo unspecified) | -1.74% (inactive)
O=C(Cc1ccccc1)N1CCN(S(=O)(=O)c2ccc([N+](=O)[O-])cc2)CC1 | -7.16% (inactive)
CCCc1nn2c(=O)cc(CSCC(=O)Nc3cccc(C)c3)nc2s1 | -0.888% (inactive)
CN1CCC(CN)(N2CCN(c3ccccc3)CC2)CC1 | 6.93% (inactive)
CCC(C(=O)Nc1c(C)cccc1C)n1c(-c2cc(C)cs2)nc2ccccc21 (stereo unspecified) | 9.25% (inactive)
O=C(COc1ccc2c(C(F)(F)F)cc(=O)oc2c1)Nc1ccc2c(c1)OCCO2 | -2.58% (inactive)

SMILES | inhibition (viability loss, TRAIL sensitization)
CNC(=O)/C(=C\C=C\c1ccccc1)NC(=O)c1ccc([N+](=O)[O-])cc1 | -5.87% (inactive)
C=CCN(CC=C)C(=O)CN1C(=O)c2ccccc2C1=O | 36.5% (inactive)
CCN(Cc1ccncc1)C(=S)Nc1ccccc1C | -14.3% (inactive)
Cc1c(Nc2nc3ccccc3nc2NS(=O)(=O)c2cccs2)c(=O)n(-c2ccccc2)n1C | -7.01% (inactive)
CCOc1ccc(S(=O)(=O)N2CCC(c3ccccc3)CC2)cc1C(=O)O | -3.46% (inactive)
C=CCN(CC=C)S(=O)(=O)c1ccc(C(=O)Nc2nc3c(s2)CCc2ccccc2-3)cc1 | 28.5% (inactive)
O=C(N/N=C/c1ccccc1O)/C(=C/c1ccccc1)CCO | 51.4% (active)
O=C(Nc1cccc2c1N(C(=O)c1ccco1)CCC2)c1ccco1 | -4.17% (inactive)
O=C(O)c1ccc(N/N=C/c2cn(-c3ccccc3)nc2-c2cccs2)cc1 | 76.2% (active)
O=C(NCCO)C(=O)NCC(c1ccc2c(c1)OCO2)N1CCN(c2ccc(F)cc2)CC1 (stereo unspecified) | -13% (inactive)
O=c1oc2ccccc2cc1-c1cn(-c2ccccc2)c(=S)[nH]1 | 82.7% (active)
O=C(Nc1ccn(Cc2ccccc2F)n1)c1ccc(COc2ccc(Cl)cc2Cl)o1 | 11.2% (inactive)
COc1cccc(/C=N/Nc2cc(C)nc(-c3ccccc3O)n2)c1O | 56.9% (active)
Cc1ccnc(NC(=O)c2ccoc2C)c1 | 11.1% (inactive)
COc1ccc(C2SCCN2S(=O)(=O)c2ccccc2)cc1OC (stereo unspecified) | 0.617% (inactive)
CN(CC(=O)Nc1c(Cl)cccc1Cl)C(=O)c1ccncc1 | -1.41% (inactive)
COc1ccc(C=C(C#N)C#N)c(CSc2ccccn2)c1 | 1.8% (inactive)
O=C(Nc1nnc(Cc2ccc(Cl)cc2)s1)c1ccncc1 | -4.66% (inactive)
COc1cc(/C=N/N=C(\N)c2nonc2N)cc(OC)c1OC | 36.5% (inactive)
O=CNc1cc(-c2ccc(C(=O)N3CCOCC3)cc2)cn2c(-c3ccc(F)cc3)cnc12 | 19.1% (inactive)
